The full ranking holds about 33,000 sequences; the median of “E-score (-0.5 to 0.5)” is about -0.016, and the highest 2% start at about 0.32. The sample as a whole holds a higher share of the highest values than the screen did.

In the test the target is T1, Stp1 (UniProt B3LFK1).
T1 sequence: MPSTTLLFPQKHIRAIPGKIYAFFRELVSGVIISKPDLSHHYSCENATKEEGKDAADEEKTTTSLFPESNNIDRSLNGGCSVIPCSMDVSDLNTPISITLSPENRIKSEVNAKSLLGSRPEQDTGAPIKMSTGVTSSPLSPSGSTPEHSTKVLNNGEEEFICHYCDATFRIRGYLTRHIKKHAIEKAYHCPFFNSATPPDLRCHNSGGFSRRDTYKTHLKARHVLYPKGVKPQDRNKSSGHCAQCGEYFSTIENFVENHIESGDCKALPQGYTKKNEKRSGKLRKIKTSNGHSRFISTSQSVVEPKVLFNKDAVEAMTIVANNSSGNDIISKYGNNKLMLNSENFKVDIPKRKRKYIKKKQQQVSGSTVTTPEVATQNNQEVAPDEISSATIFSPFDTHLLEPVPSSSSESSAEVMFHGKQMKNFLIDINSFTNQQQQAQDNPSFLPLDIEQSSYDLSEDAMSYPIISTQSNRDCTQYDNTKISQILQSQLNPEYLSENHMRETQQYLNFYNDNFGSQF
The test can be described thus: PBM E-score (8-mer binding enrichment) (E-score (-0.5 to 0.5)); higher = stronger / more preferred TF binding. The note with it: protein concentration: 200 nM; construct: GST-full length. The procedure: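 Universal 'all 10-mer' protein binding microarrays (Agilent AMADID 015681) probed with GST-tagged S. cerevisiae TFs (full-length or DBD) made by in vitro transcription/translation (PURExpress), about 100-200 nM. Bound TF was detected with fluorescent anti-GST. Each ungapped 8-mer (which stands for itself and its reverse complement) is scored by the PBM enrichment score (E-score), a modified Wilcoxon-Mann-Whitney statistic from -0.5 to +0.5, computed with the Universal PBM Analysis Suite. Scale: above 0.35 generally sequence-specific binding.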
For CCTACGCC, the “PBM E-score” value is -0.0289.

Turning to GCTTAGAC, the “PBM E-score” value came out at -0.11.

ACCGCATA: the “PBM E-score” value came out at 0.0344.

As for AGCCTATG, the “PBM E-score” value turned out to be -0.0976.

With CCAGCGAA, the “PBM E-score” value was determined as -0.209.

On to CGTGCCGC, for which the “PBM E-score” value was 0.475.

As for CGCCGCGC, the “PBM E-score” value turned out to be 0.487.

On to AGCCTTAC, for which the “PBM E-score” value is -0.022.

Turning to ACAAGGCG, the “PBM E-score” value was found to be 0.38.

CATCGCCG: the “PBM E-score” value is 0.375.

For TAAGATGA, the “PBM E-score” value was found to be 0.0182.

As to TGCCGCAA, the “PBM E-score” value amounted to 0.333.

Regarding ATCGTTTC, the “PBM E-score” value is -0.0261.

As to CTATCTTA, the “PBM E-score” value amounted to 0.0702.

With AATCCTGT, the “PBM E-score” value was -0.037.

With CCACGCCG, the “PBM E-score” value was determined as 0.34.

With CGCTGGAG, the “PBM E-score” value worked out at -0.107.

Regarding AGCGCGGG, the “PBM E-score” value was 0.098.

As to GATGCCCC, the “PBM E-score” value was -0.129.

As for CAAACGGC, the “PBM E-score” value amounted to 0.459.

Turning to GCCTCGTA, the “PBM E-score” value is 0.346.

Regarding CCCAATCA, the “PBM E-score” value is -0.0533.

As for AAGGCGGC, the “PBM E-score” value came out at 0.319.

As for ACCTTACC, the “PBM E-score” value is 0.0147.

As for CAGCGGCC, the “PBM E-score” value came to -0.111.

Take ATCGCGGC: the “PBM E-score” value stood at 0.238.

For CGGCATCA, the “PBM E-score” value worked out at 0.438.

In the case of AATCCTTC, the “PBM E-score” value was -0.128.

Consider TACACACA, for which the “PBM E-score” value was 0.202.

On to AGGCAATC, for which the “PBM E-score” value is 0.114.

Regarding AGGCGCAA, the “PBM E-score” value was 0.279.

As to TAACCCCA, the “PBM E-score” value was -0.336.

In the case of GGCGCGCA, the “PBM E-score” value was found to be 0.318.

Consider GGGGCACA, for which the “PBM E-score” value is 0.0124.

Turning to AGCCAAAC, the “PBM E-score” value was 0.00731.

Turning to GGCCGCAA, the “PBM E-score” value was 0.131.

As for CAACGGGG, the “PBM E-score” value is -0.104.

For GTTGTGGA, the “PBM E-score” value is -0.0929.

Consider ATGGCGTG, for which the “PBM E-score” value is 0.102.

In the case of ATTATTTA, the “PBM E-score” value was 0.281.

Take AATAAGGC: the “PBM E-score” value is 0.231.

As for GAAAGGCA, the “PBM E-score” value was determined as 0.376.

As for CCCGTTCC, the “PBM E-score” value is -0.00751.

TGCGCTAA: the “PBM E-score” value was -0.0463.

Turning to ATCATAAC, the “PBM E-score” value was 0.161.

ACGGGGGC: the “PBM E-score” value is -0.325.

Regarding ACGCGGAG, the “PBM E-score” value was 0.111.

For CTGGAGTC, the “PBM E-score” value is -0.362.

As for TCGGCACA, the “PBM E-score” value was 0.135.

On to CGCACTCC, for which the “PBM E-score” value amounted to -0.172.

For the sequence CACGCATC, the “PBM E-score” value turned out to be 0.0489.

For the sequence CAACGGAG, the “PBM E-score” value is -0.0687.

On to AAATTCCG, for which the “PBM E-score” value was 0.126.

Regarding AGATCCAA, the “PBM E-score” value is 0.0566.

On to GAGGAGGC, for which the “PBM E-score” value is 0.00167.

Take CGTGCCTC: the “PBM E-score” value was found to be 0.398.

On to CCCCGCAG, for which the “PBM E-score” value was determined as -0.0786.

Turning to GCCCTATA, the “PBM E-score” value was determined as 0.206.

As for GCCTCACA, the “PBM E-score” value amounted to 0.263.

In the case of CCCGCTGA, the “PBM E-score” value is -0.297.

On to AACATTCT, for which the “PBM E-score” value was 0.215.

In the case of AAGAGTAC, the “PBM E-score” value was -0.0411.

On to GAAGTATA, for which the “PBM E-score” value is 0.169.

As to GCCTAGCC, the “PBM E-score” value amounted to 0.0204.

As to AAGGATGC, the “PBM E-score” value was -0.187.

For CATACGGC, the “PBM E-score” value was determined as 0.472.

For the sequence ATAAACAT, the “PBM E-score” value was 0.222.

With CGGCGACG, the “PBM E-score” value is 0.349.

With CCATATGG, the “PBM E-score” value turned out to be 0.0408.

As for CCGCGCCA, the “PBM E-score” value turned out to be 0.252.

With GGTGAGGA, the “PBM E-score” value is 0.0236.

As to CCAGGTGC, the “PBM E-score” value came out at -0.187.

In the case of AGTTTATA, the “PBM E-score” value stood at 0.153.

On to GACGCTCA, for which the “PBM E-score” value was -0.136.

CATGCCGG: the “PBM E-score” value was 0.186.

As for AGTCATTG, the “PBM E-score” value is -0.381.

For the sequence GAGAGGCA, the “PBM E-score” value was 0.208.

In the case of CTGAGGCA, the “PBM E-score” value came out at 0.192.

For ACGAGCCG, the “PBM E-score” value amounted to 0.336.

Take ACGCGTCT: the “PBM E-score” value came to -0.112.

On to AAGAACCA, for which the “PBM E-score” value is -0.0227.

As for CATAAGGG, the “PBM E-score” value is -0.0274.

With AAGGCGAC, the “PBM E-score” value was 0.224.

Consider AGCACGGC, for which the “PBM E-score” value was found to be 0.451.

As to AATTCTCC, the “PBM E-score” value was 0.0125.

In the case of AGCACCGA, the “PBM E-score” value worked out at 0.0493.

Source of the values: the supplement of paper PMC3334620.
